TNFa cytotox: HUVEC cytotoxicity counter-screen, TNF alpha stimulated; HUVEC TNFalpha-stimulated, Hoechst cell count, imaging; cell count reduction, % at 2 µM; hit rate 0.17% among 93,000;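 active = cell count reduction exceeding the screen mean by over 5 SD, scaled to untreated wells per plate, cut at about 78% in these data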;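 also: cells counted after 24 h of TNF alpha exposure following the 1 h pretreatment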
E-sel TNF inh: blocks E-selectin expression induced by TNF alpha | HUVEC TNFa-induced E-selectin immunofluorescence, high content | inhibition, % at 2 µM | hit rate 0.71% among 120,000 | AID 1246;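 active = inhibition above the batch mean plus 3 SD, and confirmed as a hit on visual image review, cut at about 43% in these data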;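 also: 0% = TNF-stimulated DMSO wells and 100% = unstimulated control wells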
VCAM1 TNFa inh: reduces TNF alpha induced VCAM1 expression in HUVEC; HUVEC TNFa-induced VCAM-1 immunofluorescence, high-content imaging; inhibition, % at 2 µM; hit rate 0.48% among 95,000; AID 802;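 active = inhibition above the batch mean plus 3 SD, with images confirmed as a hit by eye, cut at about 37% in these data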;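 also: 0% = TNF-stimulated DMSO wells and 100% = unstimulated control wells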
F-actin modifier: alters cytoskeleton assembly in HUVEC cells | inhibition, % at 2 µM | HUVEC TNFa F-actin phalloidin imaging, high content | hit rate 0.18% among 91,000;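 active = inhibition above the batch mean plus 3 SD and confirmed as a hit by visual image inspection, cut at about 30% in these data, passing the limit was not always enough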
Starred values were filed as active, the others as inactive; ? = inconclusive; . = not tested or not shown. Sampled rows, rich in hits. Any-hit rate of the full collection: about 1%.

SMILES	TNFa cytotox	E-sel TNF inh	VCAM1 TNFa inh	F-actin modifier
CCN(CC)C(=O)CN(c1ccc(Cl)cc1)S(=O)(=O)c1ccccc1	100*	-12	?	?
COC(=O)CSc1nc(N)c(C#N)c(C(C)C)c1C#N	-16	-1	-13	-16
CCOC(=O)C(C)(C)N(Cc1ccc(Cl)cc1)S(=O)(=O)c1ccc(Cl)c([N+](=O)[O-])c1	.	0	.	.
Cc1cc(N2CCC(C)CC2)nc(-n2nc(C)cc2C)n1	27	1	-4	40*
COc1ccc(CN2CCCCC2C(=O)Nc2ccc(OC)c(OCC(C)C)c2)cc1OC (stereo not drawn)	-10	6	97*	7
O=C(O)c1ccc(-c2ccccc2Cl)o1	.	-21	.	.
CC1=NNC(=O)/C1=C\c1cn(-c2ccccc2)nc1-c1ccc(Cl)cc1	84*	17	99*	16
COc1ccccc1C(=O)NC(CCSC)C(=O)OCC(=O)NC(=O)NCc1ccco1 (stereo not drawn)	.	97*	.	.
Cc1ccc(C(=O)CSc2nnc(COc3ccc(C#N)cc3)n2-c2ccccc2)cc1	8	4	96*	8
COc1cc2c(O)c3c(c(-c4ccc5c(c4)OCO5)c2cc1OC)C(=O)OC3	64	.	91*	-56
C=CCc1cc(C)ccc1OCCOCCn1ccnc1	.	0	.	.
Cc1csc(NC(=O)CSc2nnc(-c3ccc(S(=O)(=O)N4CCCC4)cc3)o2)n1	73	.	73*	-26
C=CCOCC(O)CS(=O)(=O)Cc1ccc(Cl)cc1 (stereo not drawn)	8	18	6	-15
C=CCn1c(SCCOc2ccc(OC)cc2)nnc1C(C)NC(=O)c1ccc(OC)cc1 (stereo not drawn)	38	11	-18	-25
COc1ccc(S(=O)(=O)Cc2ccc(C(=O)NC3CCCC3)o2)cc1	-12	.	4	-1
COc1cccc(-c2cnc(NCc3cc(Cl)ccc3O)n2C)c1	-16	60*	21	15
COCCn1c(SCC(=O)Nc2sccc2C(N)=O)nnc1-c1ccncc1	.	-4	.	.
O=C1c2ccccc2S(=O)(=O)N1CCOc1ccccc1	-3	10	-5	-9
O=C(CCn1cnc2ccccc2c1=O)Nc1nc(-c2ccc(Br)cc2)cs1	.	-25	.	.
CCn1cnc2scc(-c3ccccc3)c2c1=O	-10	-21	-9	-7
O=C(c1ccco1)N1CCN(C(=S)NC2CC3CCC2C3)CC1 (stereo not drawn)	.	-35	.	.
CC1CCCN(c2ccc(C(=O)Nc3cccnc3)cc2[N+](=O)[O-])C1 (stereo not drawn)	.	-45	.	.
Cn1c(SC2=CS(=O)(=O)c3ccccc32)nc2ccccc21	12	62*	8	13
COCCN(C(=O)CCCC(=O)Nc1ccccn1)C(C(=O)NC1CCCC1)c1ccc(C)cc1 (stereo not drawn)	-6	.	2	-16
C=CCn1cnc2c(nnn2-c2ccc(Cl)cc2)c1=O	.	16	.	.
SMILES	TNFa cytotox	E-sel TNF inh	VCAM1 TNFa inh	F-actin modifier
Cc1cc(C)n2c(Br)c(CSc3nc4ccccc4s3)nc2n1	.	-3	.	.
Cc1cccc(C(=O)Oc2ccccc2C2C[C@]3(C)CC(=O)NC3N2C(=O)c2cccc(C)c2)c1 (stereo partly drawn)	100*	-15	?	?
O=C(CSc1nnc(-c2cccs2)n1-c1ccccc1)N1CCCC1	88*	21	59	-44
COc1ccc2occ(C(C)=O)c2c1	-16	-8	2	-11
O=C1N2CCSC2=NC1(Nc1ccccn1)C(F)(F)F (stereo not drawn)	-18	.	86*	24
O=C(c1ccc2snnc2c1)N1CCSCC1	84*	.	78*	-45
CC1(C)Cc2c(sc(NC(=O)C(C)(C)C)c2C#N)C(C)(C)N1	89*	-20	-13	76*
O=C(c1ccco1)N1CCN(C(=O)N2c3ccccc3Sc3ccccc32)CC1	73	-6	83*	-8
O=C(CCn1c(=O)oc2ccccc21)N1CCN(C(c2ccccc2)c2ccccc2)CC1	-7	.	-8	10
COc1cc(CC(=O)Nc2ncc(C)s2)cc(OC)c1OC	-23	-7	51*	18
CSC(=S)N/N=C/c1ccccc1	.	7	.	.
c1csc(C(c2nnnn2C2CCCC2)N2CCOCC2)c1 (stereo not drawn)	.	-17	.	.
O=C(COc1ccc(Cl)cc1Cl)NCCCCc1ccccc1	-13	-62	-1	9
CN(CC(=O)NCc1ccncc1)S(=O)(=O)c1ccc(F)cc1	100*	16	?	?
O=C1c2cccc(OCC(=O)N3CCCc4ccccc43)c2CCN1Cc1ccccc1	.	56	.	.
Oc1ccc(Nc2nc3ccccc3nc2Nc2ccc(O)cc2)cc1	.	46	94*	?
CCOC(=O)c1ccc(-n2ccnc2)c(NC(=O)c2ccc(Cl)cc2)c1	.	62*	.	.
